Screening data: PubChem, National Center for Advancing Translational Sciences (NCATS)
The list is not random: actives were taken first. Their share in the collection is about 13%.
Shiga toxin inh – A qHTS for Small Molecule Inhibitors of Shiga Toxin | Vero cells, Shiga toxin protein synthesis inhibition reporter | inhibition, % at 38.7 µM | 290,000 compounds, 9.2% hits | AID 2315, 2010; in the data active = inhibition mostly above about 28%, no sharp cut-off; inactive = mostly below about 43%; note: 0% is about no effect
HCV inh – qHTS Assay for Inhibitors of Hepatitis C Virus (HCV); Huh7.5.1 HCVcc-Cre infection, luciferase reporter, 44 h; 340,000 compounds, 3.4% hits; AID 651820, 2012; Potency, µM (titrated, usually from 41.8 µM), without a hit: at the top dose activity change, negative = inhibition, actives largely listed as inhibitors; active = well fitted inhibition curve with a large enough effect; inconclusive = small, poorly fitted or top-dose-only effect, or another doubt; inactive = no such curve, though single readings can be large or run the other way; note: potency is the fitted concentration of half-maximal effect; % is set by controls: 0 for no effect and ±100 for the full control effect
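Cells seeded at 1,000/well and cultured 4 h, then compounds added followed by HCVcc-Cre virus (~0.5 moi). After 44 h further culture, luciferase substrate was added, plates held 15 min at room temperature, and luminescence read for 15 sec.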
Lassa entry inh – qHTS for Inhibitors of binding or entry into cells for Lassa Virus. Lassa virus pseudotype entry inhibition, cell reporter. Potency, µM (series often up to 37.9 µM), for the others: at the highest dose activity change, negative = inhibition, usual class: inhibitors. AID 540256, 2011. 300,000 compounds, 1.2% hits; calls by dose curve; tested in HEK293 cells; note: potency is the fitted concentration of half-maximal effect; % is set by controls: 0 for no effect and ±100 for the full control effect; nearly all actives have a fitted effect of over 50% in size
Cycloheximide cs – Cycloheximide Counterscreen for Small Molecule Inhibitors of Shiga Toxin; cell reporter, cycloheximide protein synthesis inhibition counterscreen; max response, %; 300,000 compounds, 12% hits; AID 2314, 2010; in the data active = max response mostly above about 13%, no sharp cut-off; inactive = mostly below about 14%; note: read at 38.3 µM for the half of the compounds with a filed dose; 0% is about no effect
MARV entry inh – qHTS for inhibitors of binding or entry into cells for Marburg Virus; Marburg virus pseudotyped entry inhibition, cell reporter; 300,000 compounds, 1.8% hits; AID 540276, 2011; Potency, µM (doses to about 37.8 µM), inactives show at the highest dose activity change, negative = inhibition, actives largely listed as inhibitors; calls by dose curve; tested in HEK293 cells; note: potency is the fitted concentration of half-maximal effect; % is set by controls: 0 for no effect and ±100 for the full control effect
FMDV antiviral – High Throughput Screening for Foot and Mouth Disease Virus Antivirals | FMDV antiviral cell-based qHTS | Potency, µM (top dose mostly 57.9 µM), without a hit: at the top dose activity change, negative = inhibition, usual class: inhibitors | 410,000 compounds, 1.2% hits; calls by dose curve; tested in HEK293T cells; note: read-out not given here; potency is the fitted concentration of half-maximal effect; % is set by controls: 0 for no effect and ±100 for the full control effect; nearly all actives have a fitted effect of over 45% in size
* marks the source's active call; other numbers are inactive results; ? = inconclusive; / = no result shown; + = active, no number; ! = not active in a repeat; [ ] = another dose, or the depositor's remark.

SMILES	Shiga toxin inh	HCV inh	Lassa entry inh	Cycloheximide cs	MARV entry inh	FMDV antiviral
COc1ccc(-n2c(C)cc(/C=C3\C(=O)NN(c4ccccc4)C3=O)c2C)cc1	50.0*	-2.5%	8.3%	39.1*	16.9%	46.6%
COc1cc(OC)cc(-c2nc3n(n2)C(c2ccccc2F)C(C(=O)Nc2cccnc2)=C(C)N3)c1 (configuration not stated)	/	/	0.3%[46.1 µM]	/	?	-4.8%
CCn1nc(NC(=O)c2cccs2)c2cc3ccccc3nc21	9.6	25.1µM*	/	7.4	/	-14.4%
CN(C)S(=O)(=O)c1ccc(Cl)c(C(=O)Nc2nc3ccccc3[nH]2)c1	19.8	-1.4%	?	11.8	-26.0%[46.1 µM]	-11.5%
C[C@H]1CN([C@@H](C)CO)C(=O)Cc2cc(NC(=O)CCC(F)(F)F)ccc2O[C@H]1CN(C)CC1CC1	/	-12.0%	/	/	/	-10.5%
COc1ccc(C(=O)Nc2ccc(C(=O)N3CCOCC3)cc2)cc1OC	18.8	17.3%	/	0.6	-0.6%[46.1 µM]	41.9%
CN(C)S(=O)(=O)N1CCC(Oc2ccc(C(=O)N3CCCCCC3)cc2)CC1	/	/	/	/	/	3.7%
Cc1nnc(NC(=O)c2cc(-c3ccncc3)nc3c(C)cccc23)s1	32.2*	-23.0%	/	36.0*	/	-16.3%
CNCCc1ccc(O)c(O)c1	/	-11.3%	?	/	?	-20.1%
O=C(/C=C\Nc1ccc2c(c1)OCO2)c1ccccn1	-22.1	14.5%	0.447µM*	-4.2	?	2µM*
CCC1(c2ccccc2)NC(=O)N(CC(=O)N(C)CC(=O)Nc2ccc(F)c(F)c2F)C1=O (configuration not stated)	/	-13.7%	3.0%	/	21.0%[46.1 µM]	-14.7%
O=C(Nc1nc(-c2ccccn2)cs1)c1ccc([N+](=O)[O-])o1	9.8	8.91µM*	?	15.7	?	1.6%
CCOC(=O)c1cccc(NC(=O)N2CCOCC2)c1	-10.6	-2.9%	-10.9%[46.1 µM]	3.8	17.6%[46.1 µM]	-5.6%
CCCOc1cccc(C(=O)Nc2cccc(NC(=O)c3ccc(Cl)cc3Cl)c2)c1	/	/	1.1%[46.1 µM]	/	/	-19.5%
Cc1cccc(C(=O)NNC(=O)C23CC4CC(CC(C4)C2)C3)c1O	82.1	-1.7%	2.1%	14.0*	-12.5%[46.1 µM]	19.7%
CCOC(=O)c1ccc(COc2ccc(C(C)C)cc2)o1	101.8*	4.0%	?	73.2*	?	5.4%
NNC(=S)NCCc1ccccc1	30.1	-16.6%	9.1%	8.5	10.6%	42.8%
CC(C)c1ccc(NC(=O)NCc2cccnc2)cc1	39.6	5.7%	17.6%	12.1*	6.1%	41.2%
Cn1cccc1/C=C1\CCc2ccccc2C1=O	42.5	-20.4%	?	10.8	?	?
CC12CCC3C(CC=C4CC(O)CCC43C)C1C/C(=C\c1ccccc1F)C2=O (configuration not stated)	-18.6	9.5%	?	-4.9	-29.4%	-23.2%
O=C(NCCc1ccccc1)Nc1ccc(Cl)cc1	46.0*	-2.1%	-20.5%	45.8*	?	26.0%
COc1ccc2c(/C=N/NS(=O)(=O)c3ccc(C)cc3)c[nH]c2c1	-0.7	?	-23.4%	8.7	-10.1%[46.1 µM]	62.3%
Cc1ccc(/C=N/NC(=O)c2ccccc2OCc2ccc(F)cc2)o1	25.0	10µM*	2.1%	3.7	-20.2%	-33.4%
CCOc1ccccc1C(=O)NCCCCNC(=O)c1ccccc1OCC	/	?	?	/	?	-6.5%
COc1cc(Cl)c(C)cc1NC(=O)CCCN1C(=O)C(c2ccccc2)Oc2cccnc21 (configuration not stated)	/	/	4.4%[46.1 µM]	/	/	-28.3%
SMILES	Shiga toxin inh	HCV inh	Lassa entry inh	Cycloheximide cs	MARV entry inh	FMDV antiviral
Cn1cccc1/C=C(\C#N)C(N)=S	1.8	14.2%	28.9%	-0.8	6.8%	41.6%
C=C(C)C(=O)OC1(C(F)(F)F)Oc2cc(C)ccc2NC1=O (configuration not stated)	93.0*	7.5%	-19.6%	55.7*	?	-29.1%
CCn1cc(/C=N/NC(=O)c2ccc3c(c2)OCO3)c(C)n1	47.8	14.7%	?	16.2*	8.7%	27.1%
CC(=O)c1c(C)[nH]c(C(=O)Nc2ccccn2)c1C	52.4*	-2.4%	-19.6%[46.1 µM]	44.1*	-22.3%[46.1 µM]	-1.9%
CCc1ccc(CNc2ccc3c(c2)ncn3CC)cc1	85.9*	?	?	52.7*	?	0.0%
CC1(c2nnc(-c3cccc(Cl)c3)o2)CC(c2c(Cl)cccc2Cl)=NO1 (configuration not stated)	/	-5.6%	/	/	/	-12.3%
CC(C)C[C@H]1CNC(=O)C(=O)N1CC1CCN(CCc2ccccc2)CC1	/	/	/	/	/	-2.7%
Cc1cccc(N2CCN(C(=O)CCC(=O)N3CC(C)Oc4ccc(C)cc43)CC2C)c1 (configuration not stated)	4.4	?	/	-2.1	/	28.2µM*
COc1ccc(C(CNC(=O)c2cc(S(=O)(=O)Nc3cccc(C)c3)ccc2C)N2CCOCC2)cc1 (configuration not stated)	/	-0.3%	/	/	/	25.4%
N#C/C(=C\c1cc2c(cc1Br)OCO2)C(=O)NCC1CCCO1 (configuration not stated)	-13.1	14.9%	?	-1.9	-15.3%[46.1 µM]	-20.4%
COc1cc2c(cc1NC(=O)COC(=O)C1CC(=O)N(Cc3ccco3)C1)oc1ccccc12 (configuration not stated)	63.1	4.47µM*	20.3%	22.6*	-2.9%	49.2%
COc1cccc(/C=N/Nc2cc(Cl)nc(C)n2)c1O	54.2*	0.1%	1.5%	31.5*	25.9%	24.1%
Cc1ccc2c(C)c(C(=O)N3CCN(Cc4ccccn4)CC3)oc2c1C	18.0	3.1%	/	17.0*	/	6.5%
O=C(NCc1cccs1)C1CCCN1C(=O)Nc1ccc(Cl)cc1 (configuration not stated)	-6.6	/	/	-1.3	/	/
O=C(NNC(=O)c1cccc(Br)c1)Nc1ccc(Cl)cc1	-8.9	-11.7%	-0.2%	-4.1	?	19.0%
N#CCc1ccc(NC(=O)c2ccc(CN3CCc4ccccc4C3)cc2)cc1	-4.9	2µM*	/	-1.5	/	?
N#CC(C#N)=Cc1ccc(O)cc1	+!	/	/	19.8	/	/
CC1CC1C(=O)Nc1nc(-c2ccccn2)cs1 (configuration not stated)	19.6	-10.6%	-20.6%	21.6*	2.2%[46.1 µM]	-10.1%
Cc1cc(Cl)ccc1OCC(=O)Nc1cccnc1	60.6*	?	7.0%	37.7*	?	21.6%
N#CC1=C(N)Oc2cc(O)ccc2C1c1cccs1 (configuration not stated)	-9.9	-21.2%	-15.5%	2.9	-19.2%	?
